Reference: PubChem BioAssay

Columns and labels:
[1] = tested on: Human papillomavirus type 1a protein E7 (residues 44-93); assay: HPV1a E7 fragment binders on microarrays, primary screen, biochemical, small-molecule microarray, residues 44-93, 635 nm fluorescence (AID 1108); settings: small-molecule microarray binding, fluorescence 635 nm; higher = more signal;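 further: E7 fragment applied at 1 µg/mL in TBST for 1 h at 4 C; score combines spot fluorescence with its signal to noise ratio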
[2] = modulators of HCV replicon luciferase signal, primary screen, HCV replication inhibitor project, Huh7 cells, luciferase reporter (AID 1109); settings: 48 h, higher = more signal;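 further: huh7 hepatoma cells harbouring a luciferase neomycin HCV replicon reporter; luciferase luminescence as measure of HCV replicon replication; test concentration not given here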
[3] = biological target: Left-right determination factor 2 (Homo sapiens) (UniProt O00292); assay: LEFTY2 binders on small-molecule microarrays, primary screen, biochemical, small-molecule microarray, 635 nm fluorescence scan (AID 1110); settings: LEFTY2 binding, higher = more signal
Chain of Left-right determination factor 2 (Homo sapiens) (O00292 whole entry, looked up): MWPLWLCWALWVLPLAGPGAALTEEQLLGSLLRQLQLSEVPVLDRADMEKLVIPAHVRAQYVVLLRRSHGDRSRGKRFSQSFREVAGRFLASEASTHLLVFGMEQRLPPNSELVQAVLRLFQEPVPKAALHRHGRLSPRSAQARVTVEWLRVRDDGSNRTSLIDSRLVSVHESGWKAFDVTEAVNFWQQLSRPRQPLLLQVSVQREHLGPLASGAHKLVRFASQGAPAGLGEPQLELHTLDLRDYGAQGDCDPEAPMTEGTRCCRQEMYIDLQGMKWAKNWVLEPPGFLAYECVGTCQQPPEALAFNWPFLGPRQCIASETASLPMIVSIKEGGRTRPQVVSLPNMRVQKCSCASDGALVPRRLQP

[4] = biological target: Calmodulin-1 (Homo sapiens) (UniProt P0DP23); assay: CALM1 binders on microarrays, EGTA buffer, profiling panel, biochemical, small-molecule microarray, Cy5-labelled CALM1 (AID 1111); settings: Cy5-CALM1 binding fluorescence, higher = more signal;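 further: labelled calmodulin applied in Tris saline Tween buffer holding calcium plus EGTA and DTT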
[5] = biological target: Calmodulin-1 (Homo sapiens) (UniProt P0DP23); assay: calcium-bound CALM1 binders on microarrays, profiling panel, artefact control for SMM control-protein annotation, biochemical, small-molecule microarray, Cy5-labelled CALM1, plus calcium (AID 1112); settings: Cy5-CALM1 binding fluorescence, higher = more signal;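 further: score merges spot fluorescence with signal to noise from triplicate slides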
[6] = small-molecule microarray binders of probe aWnt5a, primary screen, biochemical, biotinylated probe, 635/667 nm fluorescence (AID 1113); settings: higher = more signal;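 further: score merges 667 nm fluorescence intensity with signal-to-noise per printed feature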
[7] = small-molecule microarray binders of probe aShh, primary screen, biochemical, biotinylated probe, 635/667 nm fluorescence (AID 1114); settings: higher = more signal;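 further: probe is biotin-labelled aShh protein from a stem cell growth factor screen; measures binding of labelled protein to compounds printed on the slide; score merges feature fluorescence at 667 nm with signal-to-noise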
[8] = small-molecule microarray binders of probe aNog, primary screen, biochemical, biotinylated probe, 635/667 nm fluorescence (AID 1115); settings: higher = more signal;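 further: probe is biotinylated aNog protein used at 0.15 µg/mL for 1 h at 4 C; z-score combines 667 nm fluorescence of each spot with its signal to noise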
[9] = biological target: Torsin-1A-interacting protein 1 (Homo sapiens) (UniProt Q5JTV8); assay: LAP1 binders from COS7 cell lysate, primary screen, small-molecule microarray, 635/667 nm fluorescence (AID 1116); settings: COS7-hLAP1 lysate binding, 635 nm fluorescence, higher = more signal
Chain of Torsin-1A-interacting protein 1 (Homo sapiens) (Q5JTV8 whole entry, looked up): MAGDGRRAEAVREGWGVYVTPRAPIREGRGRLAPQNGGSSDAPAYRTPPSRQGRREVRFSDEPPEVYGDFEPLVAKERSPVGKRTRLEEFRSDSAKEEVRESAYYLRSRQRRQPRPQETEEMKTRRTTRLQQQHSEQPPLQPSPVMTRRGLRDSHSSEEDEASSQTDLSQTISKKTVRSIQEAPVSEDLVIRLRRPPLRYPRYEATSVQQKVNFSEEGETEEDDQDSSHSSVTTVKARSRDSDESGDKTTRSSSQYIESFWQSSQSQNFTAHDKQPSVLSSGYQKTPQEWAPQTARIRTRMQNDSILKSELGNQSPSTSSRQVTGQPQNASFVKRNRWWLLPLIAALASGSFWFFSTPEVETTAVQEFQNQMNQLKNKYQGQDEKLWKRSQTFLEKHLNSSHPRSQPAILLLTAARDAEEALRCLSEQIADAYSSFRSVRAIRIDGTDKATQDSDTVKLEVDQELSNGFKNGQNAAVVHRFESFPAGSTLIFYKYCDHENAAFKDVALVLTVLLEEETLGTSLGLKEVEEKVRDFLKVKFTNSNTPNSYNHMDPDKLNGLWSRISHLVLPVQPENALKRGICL

[10] = biological target: Alpha-bungarotoxin (Bungarus multicinctus) (UniProt P60615); assay: alpha-bungarotoxin binders on microarray, profiling panel, artefact control for SMM control protein annotation, biochemical, small-molecule microarray, Alexa647 label, 635/667 nm fluorescence (AID 1117); settings: alpha-BTX-A647 binding fluorescence, higher = more signal
Chain of Alpha-bungarotoxin (Bungarus multicinctus) (P60615 whole entry, looked up): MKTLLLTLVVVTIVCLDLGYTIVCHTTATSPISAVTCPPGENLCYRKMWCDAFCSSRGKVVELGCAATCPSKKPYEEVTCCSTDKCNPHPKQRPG

SMILES	composite z-score [1]	z-score [2]	composite z-score [3]	composite z-score [4]	composite z-score [5]	composite z-score [6]	composite z-score [7]	composite z-score [8]	composite z-score [9]	composite z-score [10]
C[N+](C)(C)CCCCCCNC(=O)[C@@H]1C[C@@H]2C(=O)N[C@@H](Cc3ccccc3)C(=O)N2[C@@H]1c1cccc(OCCO)c1	0.44	0.137	0.542	-0.637	-0.792	-0.107	-0.0813	-0.364	1.22	1.24
COC(=O)C(CC#Cc1ccc2c(c1)[C@]1(C(=O)N2)[C@H](C(=O)Nc2nc3ccccc3s2)[C@H]2C(=O)O[C@H](c3ccccc3)[C@H](c3ccccc3)N2[C@@H]1c1ccc(O)cc1)C(=O)OC	1.45	-0.801	0.829	0.728	0.255	0.027	-0.0977	0.406	1.89	0.982
CC[C@@H]1C=C(C(=O)O)[C@H](c2ccc(Br)cc2)N1S(=O)(=O)c1ccc(C)cc1	0.618	-0.832	-0.124	1.17	0.244	-0.154	-0.0769	0.581	0.532	0.535
COCCOC(=O)N1C(=O)[C@@]2(c3cc(C#Cc4ccc(OC)cc4)ccc31)[C@H](c1ccc(O)cc1)N1[C@H](c3ccccc3)[C@H](c3ccccc3)OC(=O)[C@H]1[C@@H]2C(=O)N1CCc2cc(OC)c(OC)cc2C1	1.32	-0.296	0.471	1.74	0.141	0.0017	-0.301	0.27	0.796	0.317
C=CC[C@@]1(C(=O)NCCN2CCOCC2)N=C(c2ccc(OCCCO)cc2)O[C@@H]1c1ccccc1N=[N+]=[N-]	0.446	-1.23	0.187	1.26	0.581	-0.1	-0.215	-0.0119	1.76	0.841
CCCCC(CC)C(O)C1C=CC2C(=O)N(Cc3ccccc3)C(=O)C2N1n1cnnc1 (stereo not given)	0.281	0.137	-0.729	-0.0327	-0.658	-0.124	-0.153	-0.127	-0.0742	0.308
CC1(C)[C@@H]2CC(C(O)C3C=CC4C(=O)N(Cc5ccccc5)C(=O)C4N3n3cnnc3)=C[C@H]1C2 (stereo not given in full)	1.4	-0.254	0.223	0.549	-0.0552	0.0374	-0.271	-0.0304	0.187	0.6
C=CCC(OC(C)=O)[C@@H]1[C@@H](N(Cc2ccc(-c3ccccc3)cc2)C(=O)c2cccc3ccccc23)c2cc(OCCCO)ccc2N1C(=O)c1ccc(-c2ccccc2)cc1 (stereo not given in full)	0.431	-0.133	-0.351	0.468	0.553	-0.187	-0.0793	-0.443	0.951	0.445
CCCC=C(CCC)[C@@H](NC(=O)c1cccs1)c1ccc(C(F)(F)F)cc1	1.17	-0.668	1.16	1.48	0.522	0.0546	0.336	1.15	1.27	0.734
C=CCOC(=O)[C@@H]1[C@H]2C(=O)O[C@H](c3ccccc3)[C@H](c3ccccc3)N2[C@H](c2ccc(OCCOC(=O)[C@@H]3C[C@@H]4C(=O)NCC(=O)N4[C@@H]3c3ccc(O)cc3)cc2)[C@@]12C(=O)Nc1ccc(I)cc12	0.403	-1.29	0.902	1.2	0.499	-0.101	0.0796	-0.175	1.4	0.872
CN1C(=O)C2C=CC(C(O)C3CC=CCC3)N(N(c3ccccc3)c3ccccc3)C2C1=O (stereo not given)	-1.02	-0.155	0.411	-0.549	-0.75	0.027	-0.0322	-0.0446	0.533	0.141
CCS[C@H]1[C@@H](C(=O)O)[C@H](c2ccc(C)cc2)N(S(=O)(=O)c2ccc(C)cc2)[C@@H]1CC	1.39	0.841	0.0041	0.83	0.0072	-0.1	-0.0035	1.11	0.827	0.834
CN(C)CCCCCCNC(=O)[C@@H]1C[C@@H]2C(=O)N[C@@H](Cc3ccccc3)C(=O)N2[C@@H]1c1ccc(O)cc1	1.13	2.17	1.02	-0.565	-1.14	-0.0425	0.0668	0	1.32	2.47
CN(C)CCCC[C@@H]1NC(=O)[C@@H]2C[C@H](C(=O)NCCCCCCN)[C@H](c3cccc(OCCO)c3)N2C1=O	1.29	0.484	0.45	1.23	0.827	-0.0455	0.876	1.13	2.88	2.63
COC(=O)[C@@]1(Cc2ccc(OC)cc2)[C@H]2c3cc(C(=O)N(C)C)n(Cc4ccccn4)c3C[C@H]2CN1C(=O)c1ccccc1	-0.0851	-0.741	-0.479	2.86	1.41	0.0859	0.645	1.86	3.05	1.13
CCCc1cc2c(n1Cc1cc(F)cc(F)c1)C(C)C1CN(C(=O)c3ccccc3)C(C)(C(=O)OC)C21 (stereo not given)	1.35	-2.24	0.225	2.31	0.813	0.36	-0.148	0.363	2.6	2.34
O=C1C[C@]2(c3ccc([N+](=O)[O-])cc3)C(=O)N(CC(F)(F)F)c3cc(CO)ccc3[C@H]2N1C1CCCCC1	-0.83	0.909	-1.34	-0.74	-0.624	-0.103	-0.221	-0.495	-0.555	-0.605
C=CCNC(=O)[C@@H]1[C@H]2C(=O)O[C@H](c3ccccc3)[C@H](c3ccccc3)N2[C@H](c2ccccc2OCCO)[C@@]12C(=O)N(C(=O)OCCOC)c1ccccc12	1.43	-2.64	0.877	0.926	-0.464	0.132	0.126	-0.331	0.784	1.25
O=C(CS)NCCCCCCNC(=O)[C@@H]1C[C@@H]2C(=O)NCC(=O)N2[C@@H]1c1cccc(OCCO)c1	1.41	-0.895	-0.709	2.44	-0.215	-0.177	-0.188	-0.652	1.21	1.1
C=C(/C(=C/C[C@H](OC(C)=O)c1ccc(CO)o1)c1cc(C(=O)OC)ccc1OC)C(C)C	-0.3	-2.22	-0.183	-0.0278	-0.061	-0.0506	0.318	0.168	0.0916	-0.829
CCCC[C@@H]1C[C@H]1[C@@H](NC(=O)c1ccco1)c1ccc(-c2ccccc2)cc1	0.114	-0.971	0.0023	-0.179	0.0765	0.0916	0.104	0.376	0.425	0.0932
COCCOC(=O)N1C(=O)[C@@]2(c3cc(C#CC4(O)CCCCCC4)ccc31)[C@H](c1ccc(OCCO)cc1)N1[C@H](c3ccccc3)[C@H](c3ccccc3)OC(=O)[C@H]1[C@@H]2C(=O)N1CCN(c2ncccn2)CC1	1.43	-1.77	0.419	0.795	0.124	0.0044	-0.147	0.106	0.667	1.19
COCCOC(=O)N1C(=O)[C@@]2(c3cc(C#Cc4ccc(OC)cc4)ccc31)[C@H](c1ccc(OCCO)cc1)N1[C@H](c3ccccc3)[C@H](c3ccccc3)OC(=O)[C@H]1[C@@H]2C(=O)N1CCN(c2ncccn2)CC1	0.819	-1.45	1.08	1.12	0.715	-0.0585	-0.26	0.0308	0.391	0.953
COc1ccc(C#Cc2ccc3c(c2)[C@]2(C(=O)N3)[C@H](C(=O)NC[C@H](O)c3ccccc3)[C@H]3C(=O)O[C@H](c4ccccc4)[C@H](c4ccccc4)N3[C@@H]2c2ccc(O)cc2)cc1	1.43	-1.38	0.559	1.04	-0.064	0.0952	0.0723	0.277	1.06	1.72
CCN(CC)c1ccc(N2CC=CC34O[C@@H]5C=CCCOC(=O)C5[C@H]3C(=O)N(CCCCCCO)[C@@H]4C2=O)cc1 (stereo not given in full)	-0.873	0.234	-0.395	-0.235	0.307	-0.096	-0.26	-0.229	1.33	-0.419
